# Inconclusive results are not listed. The source made the active and inactive calls. The call rests on the fitted dose curve; in most records, active means well fitted inhibition curve with a large enough effect; inconclusive means small, poorly fitted or top-dose-only effect; inactive means flat fitted curve, though single readings scatter.
# Experiment: Secondary Assay for lipid storage modulators: Cytotoxcity for probe SAR
# Conditions: Drosophila S3 cells viability, CellTiter-Glo luminescence, 24 h; series mostly up to 46.1 µM
# Text: NIH Molecular Libraries Probe Production Centers Network [MLPCN] NIH Chemical Genomics Center [NCGC] MLPCN Grant: 1 R03 MH085686-01 Assay Submitter (PI): Beller, Mathias; Max-Planck-Institut fur Biophysikalische Chemie, Germany. NCGC Assay Overview: Storing lipids as a reservoir for energy or the anabolism of elementary metabolites is a common feature of probably all cells and is conserved from bacteria to humans. The universal cellular lipid storage organelle is the so-called lipid storage droplet (LD). Although ubiquitous, LDs share a simple structure composed of a hydrophobic core that harbors the storage lipids, which is shielded by a droplet-specific phospholipid monolayer to which proteins are attached. The current model of LD biogenesis involves an incorporation of the lipid core into the membrane leaflets of the endoplasmic reticulum (ER) followed by a subsequent budding-like maturation of a LD, which ultimately pinches off. Once released, LD volume can increase by localized lipogenesis or fusion of existing droplet. Storage lipids are re-mobilized enzymatically by lipase activity. Lipase regulation in the adipocyte is heavily studied and involves multiple components including catecholamine signaling, the LD-associated proteins Perilipin and comparative gene identification (CGI-58) and at least two lipases named hormone sensitive lipase (HSL) and adipocyte triglyceride lipase (ATGL). LD regulation outside of the adipocyte is poorly understood and only few components are known. However, there is an urgent need to learn more about ectopic fat depots as mislocalized storage of lipids, for example in the liver or muscle, is an eminent health problem associated with insulin resistance or the metabolic syndrome. We developed a laser-scanning cytometer assay to enable 1,536-well screening and combined the results of the small molecules screen with an RNAi database based on lipid storage. The compound was tested here for cytotoxcity using CellTiter-Glo.
# Assay Protocol Summary: Cytotoxcity assay was performed with embryonic Drosophila S3 cells (Bloomington Drosophila Genomics Resource Center [DGRC]). We dispensed 4 uL of cells at 1.25 x 10^6 cells/mL into Greiner solid white 1,536-well plates with a bottle-valve solenoid-based dispenser (Aurora) to obtain 5,000 cells/well. A total of 23 nL of compound solution of different concentrations were transferred to the assay plates using a Kalypsys pin tool equipped with a 1,536-pin array containing 10-nL slotted pins (FP1S10, 0.457-mm diameter, 50.8 mm long; V&P Scientific). One microliter of oleic acid (400 uM) was added, and the plate was lidded with stainless steel rubber gasket lined lids containing pinholes. After 24 hrs of incubation at 24 degrees Celsius and 95% humidity, 4 uL of CellTiter-Glo (Promega) was added to the wells. Luminescence was detected on the Perkin Elmer ViewLux.
row,SMILES,outcome
1,CCOc1ccc(CCNC(=O)c2ccc(C(=O)c3ccccc3)cc2)cc1OCC,inactive
2,CCC/C=C/C/C=C/C=C/C=N/NN=O,inactive
3,CCOc1ccc(CCNC(=O)c2ccc(Oc3ccccc3)cc2)cc1OCC,inactive
4,CCOc1ccc(CCNC(=O)c2ccccc2)cc1OCC,inactive
5,CCOC(=O)C1CCN(C(=O)C2(NC(=O)Nc3ccccc3Cl)CCCC2)CC1,inactive
